Source: PubChem BioAssay (NCATS)
Inconclusive results are not listed. Activity calls are given as the source filed them. Unless noted, the call rests on the fitted dose curve; in most records, active means well fitted curve in the direction sought with a large enough effect; inconclusive means small, poorly fitted or top-dose-only effect, or another doubt; inactive means no such curve, though single readings can be large; an effect the other way counts as inactive or inconclusive.

What was measured:
[1] = qHTS assay for measurement of the activity of small molecule inhibitors on Zika virus induced Caspase-3 activity in human iPSC derived neural progenitor cells (hNPCs) (AID 1224857); further: nearly all actives have a fitted effect of over 65% in size; further: potency means the concentration at half of the fitted maximal effect
Outline: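 In medium with heparin 2 ug/ml and cyclopamine 2 uM, hNPCs (350 cells/well) received compound for one hour and then Zika virus at 2 FFU/cell; caspase activity was measured by Caspase-Glo 3/7 luminescence 6 h post-infection.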

[2] = target: Atrial natriuretic peptide receptor 2 (Homo sapiens) (UniProt P20594); assay: Natriuretic polypeptide receptor (hNpr2) antagonism - Pilot subtype selectivity assay (AID 1347050; calls by dose curve)
Outline: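 Pilot selectivity screen against hNpr2: HEK293 cGMP-sensor cells are treated with LOPAC1280 compounds, then with hNppC peptide at 1 nM final. The cGMP-driven luminescence change over 20 min at room temperature is the read-out.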

[3] = target: T1, Tyrosine-protein phosphatase non-receptor type substrate 1 (Homo sapiens) + Leukocyte surface antigen CD47 (Homo sapiens) (UniProt P78324+Q08722); assay: CD47-SIRPalpha protein protein interaction - LANCE assay qHTS validation (AID 1347057; active means well fitted curve in the direction sought with a large enough effect in the signal ratio, with a control signal flat, not every such curve was filed as active; the % refers to the signal ratio; further: series mostly up to about 38 µM)
Outline: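 First, His-tagged CD47 and Eu-labelled anti-His antibody met the compound for 30 min; next, site-specifically biotinylated SIRPalpha was added for 30 min; finally streptavidin-APC was added before reading the TR-FRET ratio.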

[4] = target: T1, Tyrosine-protein phosphatase non-receptor type substrate 1 (Homo sapiens) + Leukocyte surface antigen CD47 (Homo sapiens); assay: CD47-SIRPalpha protein protein interaction - HTRF assay qHTS validation (AID 1347058; active means well fitted curve in the direction sought with a large enough effect in the signal ratio, not every such curve was filed as active; the % refers to the signal ratio;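 further: recombinant soluble extracellular CD47 with His tag and biotinylated SIRPalpha domains; series mostly up to about 38 µM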)
Outline: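 TR-FRET read (Ch1/Ch2 ratio) of soluble extracellular CD47 and Avi-biotinylated SIRPalpha domains in PBS pH 7.4 with 0.05% IGEPAL; 7-point compound titration. Sequential 30 min room-temperature steps; non-biotinylated SIRPalpha as control inhibitor.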

[5] = target: T1, Tyrosine-protein phosphatase non-receptor type substrate 1 (Homo sapiens) + Leukocyte surface antigen CD47 (Homo sapiens); assay: CD47-SIRPalpha protein protein interaction - Alpha assay qHTS validation (AID 1347059);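 further: bead proximity luminescence from CD47 binding SIRPalpha after compound preincubation with SIRPalpha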
Outline: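 Binding is measured by AlphaScreen proximity: Ni-NTA acceptor beads capture His-CD47, streptavidin donor beads capture biotin-SIRPalpha. Each of three additions (SIRPalpha with compound, CD47, beads) incubates 30 min at room temperature protected from light.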

[6] = target: Parathyroid hormone/parathyroid hormone-related peptide receptor (Homo sapiens) (UniProt Q03431); assay: qHTS for PTHR1 Agonists: Optimization Screen against the NCGC LOPAC library (AID 1347079);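 further: GloSensor cAMP luminescence in HEK-293 GP2 cells expressing human PTHR1 with IBMX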
Outline: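 Compounds were tested across a qHTS titration. PTHR1-expressing GP2 cells report cAMP rises via GloSensor luminescence after 1 hr compound exposure at 37C with IBMX present.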

[7] = NS1 protein of Zika virus - qHTS assay to identify small molecule inhibitors in human HEK 293 cells (AID 1347053); further: series mostly up to about 46 µM; nearly all actives have a fitted effect of over 55% in size
Outline: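 HEK 293 cells, seeded 20 h at 37 C, were pretreated with compound 1 h, then infected with ZIKV MR766 (MOI = 0.5) for 24 h. NS1 was read by TR-FRET with two anti-NS1 antibodies, normalized to uninfected and infected wells.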

[8] = target: Atrial natriuretic peptide receptor 1 (Homo sapiens) (UniProt P16066); assay: Natriuretic polypeptide receptor (hNpr1) antagonism - Pilot screen (AID 1347049; calls by dose curve;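 further: agonist-evoked cGMP luminescence read 20 min after hNppA addition; series mostly up to about 58 µM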)
Outline: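 Readout is cGMP-driven firefly luciferase luminescence in HEK293 cells carrying hNpr1 and a PDE5-domain GloSensor, read before and 20 min after 0.1 nM hNppA stimulation. Cells had 2% substrate reagent for 2 h and test compound for 30 min.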

Measured: Potency

Sequence of Parathyroid hormone/parathyroid hormone-related peptide receptor (Homo sapiens) (Q03431 whole entry, looked up): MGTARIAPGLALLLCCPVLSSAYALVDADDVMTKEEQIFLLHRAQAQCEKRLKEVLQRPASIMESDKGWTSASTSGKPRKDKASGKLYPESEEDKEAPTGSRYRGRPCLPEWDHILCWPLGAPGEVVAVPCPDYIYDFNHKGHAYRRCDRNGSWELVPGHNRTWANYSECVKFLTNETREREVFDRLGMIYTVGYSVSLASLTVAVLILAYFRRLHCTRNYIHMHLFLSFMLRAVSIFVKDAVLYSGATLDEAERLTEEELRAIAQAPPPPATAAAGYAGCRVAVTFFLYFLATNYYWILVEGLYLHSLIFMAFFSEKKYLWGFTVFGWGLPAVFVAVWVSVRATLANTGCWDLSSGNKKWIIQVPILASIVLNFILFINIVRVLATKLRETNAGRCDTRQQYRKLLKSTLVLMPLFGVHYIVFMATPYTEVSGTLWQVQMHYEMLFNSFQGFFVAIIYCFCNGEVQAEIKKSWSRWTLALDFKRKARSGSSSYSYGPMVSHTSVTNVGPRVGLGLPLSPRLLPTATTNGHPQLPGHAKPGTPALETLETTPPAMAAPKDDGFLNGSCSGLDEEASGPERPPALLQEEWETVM
Sequence of Atrial natriuretic peptide receptor 1 (Homo sapiens) (P16066 whole entry, looked up): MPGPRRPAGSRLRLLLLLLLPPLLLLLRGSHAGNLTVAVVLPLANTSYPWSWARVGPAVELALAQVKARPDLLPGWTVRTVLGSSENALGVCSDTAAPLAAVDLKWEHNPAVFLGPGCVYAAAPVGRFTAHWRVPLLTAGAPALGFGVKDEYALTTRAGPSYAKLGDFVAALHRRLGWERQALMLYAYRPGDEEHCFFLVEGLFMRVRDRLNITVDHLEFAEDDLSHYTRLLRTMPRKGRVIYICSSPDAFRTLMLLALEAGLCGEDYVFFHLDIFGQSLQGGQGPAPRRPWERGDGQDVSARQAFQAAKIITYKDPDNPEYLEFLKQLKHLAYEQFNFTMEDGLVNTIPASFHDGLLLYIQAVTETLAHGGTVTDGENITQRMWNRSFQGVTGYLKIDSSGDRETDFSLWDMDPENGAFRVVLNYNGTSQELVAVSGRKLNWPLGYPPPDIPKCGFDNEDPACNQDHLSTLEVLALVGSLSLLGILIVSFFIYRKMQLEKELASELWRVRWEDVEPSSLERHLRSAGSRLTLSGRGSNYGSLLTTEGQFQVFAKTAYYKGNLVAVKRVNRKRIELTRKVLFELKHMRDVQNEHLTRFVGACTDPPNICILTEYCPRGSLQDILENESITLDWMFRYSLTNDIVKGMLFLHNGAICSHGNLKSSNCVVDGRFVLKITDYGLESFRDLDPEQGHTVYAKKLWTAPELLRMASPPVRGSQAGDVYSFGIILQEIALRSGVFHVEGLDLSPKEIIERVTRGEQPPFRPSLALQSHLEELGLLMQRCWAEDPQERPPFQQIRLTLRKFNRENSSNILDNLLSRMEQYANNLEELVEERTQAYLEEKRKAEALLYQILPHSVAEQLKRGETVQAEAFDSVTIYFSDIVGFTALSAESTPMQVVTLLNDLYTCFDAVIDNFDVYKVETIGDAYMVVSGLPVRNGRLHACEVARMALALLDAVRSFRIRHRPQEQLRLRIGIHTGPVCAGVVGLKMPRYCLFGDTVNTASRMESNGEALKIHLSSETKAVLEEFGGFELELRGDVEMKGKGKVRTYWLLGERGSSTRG
Sequence of Atrial natriuretic peptide receptor 2 (Homo sapiens) (P20594 whole entry, looked up): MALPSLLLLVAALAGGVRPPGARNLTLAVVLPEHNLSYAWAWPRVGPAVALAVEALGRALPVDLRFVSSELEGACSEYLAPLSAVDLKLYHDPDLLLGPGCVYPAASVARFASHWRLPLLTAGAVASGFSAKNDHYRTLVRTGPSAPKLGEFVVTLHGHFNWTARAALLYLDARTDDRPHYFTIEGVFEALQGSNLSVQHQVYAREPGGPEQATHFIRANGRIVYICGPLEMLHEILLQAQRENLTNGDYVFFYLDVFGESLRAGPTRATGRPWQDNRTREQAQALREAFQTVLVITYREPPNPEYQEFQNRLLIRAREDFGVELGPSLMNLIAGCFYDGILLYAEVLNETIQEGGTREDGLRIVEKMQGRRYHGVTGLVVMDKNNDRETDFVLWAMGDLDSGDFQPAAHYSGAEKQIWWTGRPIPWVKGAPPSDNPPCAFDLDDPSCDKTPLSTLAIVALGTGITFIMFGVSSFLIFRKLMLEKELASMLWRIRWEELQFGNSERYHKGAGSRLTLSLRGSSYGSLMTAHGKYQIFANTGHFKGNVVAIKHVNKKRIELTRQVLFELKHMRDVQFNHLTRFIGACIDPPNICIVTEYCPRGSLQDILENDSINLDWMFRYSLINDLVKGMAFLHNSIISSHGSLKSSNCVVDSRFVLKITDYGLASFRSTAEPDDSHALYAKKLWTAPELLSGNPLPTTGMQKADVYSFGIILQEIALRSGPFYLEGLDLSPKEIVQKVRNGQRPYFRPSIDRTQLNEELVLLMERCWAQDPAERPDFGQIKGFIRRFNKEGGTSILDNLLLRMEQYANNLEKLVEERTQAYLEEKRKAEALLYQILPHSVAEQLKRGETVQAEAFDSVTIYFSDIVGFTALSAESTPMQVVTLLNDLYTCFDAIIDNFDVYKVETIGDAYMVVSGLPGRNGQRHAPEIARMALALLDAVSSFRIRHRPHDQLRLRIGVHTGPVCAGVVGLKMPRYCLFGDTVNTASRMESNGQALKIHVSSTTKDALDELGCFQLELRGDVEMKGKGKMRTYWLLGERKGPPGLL
T1 sequence (P78324 whole entry, looked up): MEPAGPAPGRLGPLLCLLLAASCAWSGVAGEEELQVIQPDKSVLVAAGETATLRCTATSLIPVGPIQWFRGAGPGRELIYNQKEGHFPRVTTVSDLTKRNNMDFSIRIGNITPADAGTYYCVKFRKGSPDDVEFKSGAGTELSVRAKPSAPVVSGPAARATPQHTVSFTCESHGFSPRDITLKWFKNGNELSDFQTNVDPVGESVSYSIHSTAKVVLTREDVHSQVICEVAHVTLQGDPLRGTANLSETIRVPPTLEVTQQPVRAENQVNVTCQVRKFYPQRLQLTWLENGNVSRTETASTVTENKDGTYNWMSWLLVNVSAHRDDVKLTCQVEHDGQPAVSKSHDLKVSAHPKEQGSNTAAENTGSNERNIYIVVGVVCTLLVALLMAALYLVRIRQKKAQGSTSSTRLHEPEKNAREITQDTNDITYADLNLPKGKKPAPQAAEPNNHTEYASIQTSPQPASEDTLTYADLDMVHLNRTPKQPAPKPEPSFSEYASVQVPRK
T1 sequence (Q08722 whole entry, looked up): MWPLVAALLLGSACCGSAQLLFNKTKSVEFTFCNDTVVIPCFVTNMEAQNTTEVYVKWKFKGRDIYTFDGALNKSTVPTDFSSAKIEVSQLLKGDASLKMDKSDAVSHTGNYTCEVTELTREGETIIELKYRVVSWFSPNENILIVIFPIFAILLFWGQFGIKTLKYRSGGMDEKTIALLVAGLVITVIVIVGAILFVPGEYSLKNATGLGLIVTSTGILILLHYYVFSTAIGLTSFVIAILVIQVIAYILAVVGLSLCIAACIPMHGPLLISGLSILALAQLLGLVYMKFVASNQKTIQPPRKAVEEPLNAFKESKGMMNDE

Clc1ccc(N2CCN(Cc3cc4ccccn4n3)CC2)cc1
inactive: [1] | [2] | [3] | [4] | [5] | [6]

CC[C@H]1OC(=O)[C@H](C)[C@@H](O[C@H]2C[C@@](C)(OC)[C@@H](O)[C@H](C)O2)[C@H](C)[C@@H](O[C@@H]2O[C@H](C)C[C@H](NC)[C@H]2O)[C@](C)(O)C[C@@H](C)CN(C)[C@H](C)[C@@H](O)[C@]1(C)O
inactive: [1] | [7] | [3] | [4] | [5]

CO[C@H]1O[C@@H]2O[C@]3(C)CC[C@@H]4[C@@H](C)CC[C@H]([C@H]1C)[C@]24OO3
inactive: [1] | [7] | [3] | [4] | [5]

COc1ccccc1CNCCCCCCNCCCCCCCCNCCCCCCNCc1ccccc1OC
inactive: [1] | [8] | [3] | [4] | [5] | [6]

Nc1nc2c(ncn2[C@@H]2O[C@H](CO)[C@@H](O)[C@@H]2O)c(=O)[nH]1
inactive: [1] | [7] | [3] | [4] | [5]

CC(C)c1cccc(C(C)C)c1N1C(=O)c2ccc(O)cc2C1=O
inactive: [1] | [7] | [3] | [4] | [5]

S=c1[nH]c(-c2ccccc2)cn1-c1ccccc1
inactive: [1] | [7] | [3] | [4] | [5]

O=C(O)CNC(=O)C(CS)Cc1ccccc1 (stereo not drawn)
inactive: [1] | [2] | [7] | [3] | [4] | [5] | [6]

CC(C)NC[C@@H](O)c1ccc(O)c(O)c1
inactive: [1] | [8] | [2] | [7] | [3] | [5] | [6]

O=C(CCc1ccncc1)NNC(=O)N1Cc2ccccc2Oc2ccc(Cl)cc21
inactive: [1] | [7] | [3] | [4] | [5]

CCOC(=O)C1=C(C)NC(C)=C(C(=O)OCC)C1c1c(F)c(F)c(F)c(F)c1F
inactive: [1] | [7] | [3] | [4] | [5] | [6]

COc1ccc(-c2cc(=O)c3c(O)c(OC)c(OC)cc3o2)cc1O
inactive: [1] | [7] | [3] | [5]

COc1ccc(Br)cc1S(=O)(=O)NC(=O)/C=C/c1ccccc1Cc1ccc2ccccc2c1
inactive: [1] | [7] | [3] | [4] | [5]

O=C1NC(=O)/C(=C/c2ccc(-c3ccc(F)cc3O)o2)S1
active: [1] 10 µM
inactive: [2] | [7] | [3] | [4] | [5] | [6]

N#C/C(=C\c1ccc(-c2cc(Cl)ccc2Cl)o1)C(=O)Nc1cccc2ncccc12
inactive: [1] | [8] | [7] | [3] | [5] | [6]

CS(=O)(=O)c1ccc(-n2nc(C(F)(F)F)cc2-c2ccc(F)cc2)cc1
inactive: [1] | [7] | [3] | [4] | [5]

CCNC(=O)[C@H]1O[C@@H](n2cnc3c(N)nc(NCCc4ccc(CCC(=O)O)cc4)nc32)[C@H](O)C1O (stereo partly drawn)
inactive: [1] | [7] | [3] | [4] | [5]

Brc1cc2c(cc1[C@H]1Nc3ccccc3[C@H]3C=CC[C@H]31)OCO2
inactive: [1] | [7] | [3] | [4] | [5]

O=c1[nH]c2cc([N+](=O)[O-])c([N+](=O)[O-])cc2[nH]c1=O
inactive: [1] | [2] | [7] | [3] | [5] | [6]

Nc1nc(OCC2CCCCC2)c2[nH]cnc2n1
inactive: [1] | [7] | [3] | [4] | [5]

Fc1cccc(/C=N/N=C/c2cccc(F)c2)c1
inactive: [1] | [8] | [3] | [4] | [5] | [6]

COc1ccccc1CN[C@@H]1CCCN[C@@H]1c1ccccc1
inactive: [1] | [7] | [3] | [4] | [5]

OC[C@H]1O[C@@H](n2cnc3c(NC4CCCCC4)ncnc32)[C@H](O)[C@@H]1O
inactive: [1] | [2] | [7] | [3] | [4] | [5] | [6]

COc1cc2c(CCNC(C)=O)c[nH]c2cc1Cl
inactive: [1] | [2] | [7] | [3] | [4] | [5] | [6]

CC[C@H]1OC(=O)[C@H](C)C(O[C@H]2C[C@@](C)(OC)[C@@H](O)[C@H](C)O2)[C@H](C)[C@@H](OC2O[C@H](C)C[C@H](N(C)C)[C@H]2O)[C@](C)(O)C[C@@H](C)CN(C)[C@H](C)[C@@H](O)[C@]1(C)O (stereo partly drawn)
inactive: [1] | [7] | [3] | [4] | [5]

COc1cc(OC)cc(-c2cc3cnc(N)nc3nc2NC(=O)NC(C)(C)C)c1
inactive: [1] | [7] | [3] | [4] | [5]

CN(C)CCC(c1ccc(Cl)cc1)c1ccccn1 (stereo not drawn)
inactive: [1] | [7] | [6]
